# MenB inh: Mtb MenB enzyme inhibition. MenB enzyme assay, absorbance read-out. inhibition, % (concentration not given with the values). 100,000 compounds, 0.43% hits. P9WNP5; in the data active = inhibition above about 21%, passing the limit was not always enough
# MbtI inh: inhibitors of Mycobacterium tuberculosis siderophore enzyme MbtI. P9WFX0. purified MbtI enzyme, fluorescence intensity read-out. inhibition, % (no concentration beside the values). 100,000 compounds, 0.89% hits; in the data active = inhibition mostly above about 56%, no sharp cut-off; inactive = mostly below about 77%
# Polio RdRp inh: inhibitors of poliovirus RNA polymerase binding and polymerization. poliovirus polymerase elongation, fluorescence polarization; stronger effect = lower value. AID 588519. 150,000 compounds, 0.66% hits. % elongation, % (compound at 16.7 µg/mL). P03300; in the data active = % elongation below about 90%
# Target sequence (P03300 1749-2209 limits assumed): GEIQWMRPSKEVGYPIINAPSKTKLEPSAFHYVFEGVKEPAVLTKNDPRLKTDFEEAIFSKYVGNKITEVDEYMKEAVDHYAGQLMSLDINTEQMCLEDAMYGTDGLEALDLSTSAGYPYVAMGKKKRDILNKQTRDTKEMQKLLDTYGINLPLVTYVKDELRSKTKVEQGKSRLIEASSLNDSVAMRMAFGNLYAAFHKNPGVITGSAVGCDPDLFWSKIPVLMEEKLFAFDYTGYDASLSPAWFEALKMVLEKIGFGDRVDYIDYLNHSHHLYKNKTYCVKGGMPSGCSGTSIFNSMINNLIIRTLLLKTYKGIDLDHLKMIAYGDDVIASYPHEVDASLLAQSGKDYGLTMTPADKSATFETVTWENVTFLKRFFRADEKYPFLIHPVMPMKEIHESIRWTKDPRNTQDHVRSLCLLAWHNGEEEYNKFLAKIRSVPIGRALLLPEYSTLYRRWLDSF
# Active calls of the source: *; nt = not tested or not shown; ! = not active in a repeat. Sampled rows, rich in hits. Any-hit rate of the full collection: about 1.4%.
SMILES,MenB inh,MbtI inh,Polio RdRp inh
CC(C)CCNC(=O)Nc1cn(C)c(=O)c2ccccc12,-25,-22,100
O=C(Sc1ccc(Cl)cc1)c1ccno1,-5,65*,96
C[N+]1(C)C2CCC1CC(OC(=O)C(CO)c1ccccc1)C2 (centres undefined),9,65*!,104
O=C1CN(c2ccccc2)C(=O)CN1c1ccccc1,0,-5,100
Cc1noc(C)c1CSc1ccccc1C(=O)NC(C)c1ccc(-n2ccnc2)cc1 (centres undefined),5,99*,98
c1ccc2sc(SN3CCOCC3)nc2c1,-3,84*,104
CCOC(=O)NC(=S)c1ccc(OC)cc1,-7,78*,82*
COC(=O)c1cn(CC(=O)Nc2ccc(S(=O)(=O)NC3=NCCCCC3)cc2)c2ccccc12,-13,24,110
O=c1[nH]c(CN2CCOCC2)nc2ccccc12,-13,-1,70*
O=c1[nH]nc(SCc2csc(-c3ccccc3)n2)c(=O)[nH]1,-6,11,102
O=C(CSc1ncccn1)Nc1ccc2c(c1)OCCCO2,5,11,99
CN(C)C(=S)Nc1cccc2ccccc12,-22,1,103
CCOC(=O)CSc1nc2ccccc2o1,-11,4,98
O=C(O)CSCC(=O)Nc1cccc2ccccc12,36*,11,100
COC(=O)C1C(=O)CC(=O)CC1c1ccco1 (centres undefined),40*,1,100
OCc1cnn(-c2ccccc2)c1,-2,-15,103
Cc1cc(C)nc(N/C(=N/S(=O)(=O)c2ccccc2)Nc2ccccc2)n1,-9,0,102
c1ccc(CC2CCN(Cn3cnc4ccccc43)CC2)cc1,-25,-11,104
CC(O)c1nc2ccccc2s1 (centres undefined),-23,9,100
C=CCOn1c(=O)c(-c2ccc(OC)c(OC)c2)[n+]([O-])c2ccccc21,-43,78*,93
CC(=O)n1c(=S)[nH]c2ccccc21,9,101*,99
CCOC(=O)c1c(P(=O)(N2CCOCC2)N2CCOCC2)noc1N,41*,0,99
CCCCNS(=O)(=O)c1ccc(Cl)cc1,-25,-1,103
O=c1oc2c(O)c(O)cc3c(=O)oc4c(O)c(O)cc1c4c23,-5,26,83*
CNC(=O)c1ccc(CN2CCc3ccccc3C2)cc1,27*,0,102
SMILES,MenB inh,MbtI inh,Polio RdRp inh
CC(C)Cn1cc(NC(=O)NCc2cccc(Cl)c2)c2ccccc2c1=O,nt,nt,58*
CCCCCCn1nc(C(=O)OCc2nnc(-c3ccccc3)o2)c2ccccc2c1=O,-8,2,100
O=C1N=C(N2CCOCC2)SC1=C1CCCCC1,-20,-4,101
CCN1C(=O)/C(=C2\SC(=S)N(NC(=O)c3ccccc3)C2=O)c2ccccc21,-17,nt,101
CSc1ccc(-c2nnc(NC(=O)/C=C/c3cccs3)o2)cc1,-73,-3,106
Cc1ccc2cccc(OCC(=O)c3ccc(C)c(C)c3)c2n1,nt,-3,nt
CCOC(=O)c1cc(-c2ccccc2)sc1NC(=O)C(C)N1CCN(C(=O)c2ccco2)CC1 (centres undefined),-20,-9,102
Cc1noc(C)c1-n1sc(=O)n(CC2CC2)c1=O,15,99*,93
CC(C)(C)c1nc(N2CCN(C(=O)c3ccco3)CC2)c2nnn(Cc3ccccc3Cl)c2n1,24*,23,103
CCC(C)c1ccc(C(=O)COc2ccc(-c3nnco3)cc2)cc1 (centres undefined),-58,-12,104
CC(C)CCN1COc2ccc3c4c(oc3c2C1)C(=O)c1ccccc1C4=O,-1,3,92
O=C(N/N=C/c1ccco1)C1c2ccccc2Oc2ccccc21,14,5,102
CN(c1ccccc1)c1nc(N)c2c(N)nc(SCC(=O)O)cc2c1C#N,-9,4,115
O=C1CSC(=S)N1/N=C/c1cc(Br)cc(Br)c1O,-25,49,90*
CCOC(=O)CC1=Nn2c(nnc2C2CCCCC2)SC1,-16,3,105
Cc1ccoc1C(=O)NCCN,-17,nt,104
Cc1cc(C)c(C#N)c(=N)o1,1,109,55*
CCCn1c(=O)c2ccccc2n2c(=S)[nH]nc12,-30,75*,101
COC(=O)C1CCN(C(c2ccc(F)cc2)c2ccc(F)cc2)CC1,20*,1,100
CC1(C)C/C(=N/NC(N)=S)c2ccoc2C1,-49,15,101
CN(c1ccc(O)cc1)c1nc(-c2cccs2)cs1,-38,9,102
CCCCn1c2c(c(=O)[nH]c1=O)C(c1ccc(OC(F)F)cc1)C1=C(CCCC1=O)N2 (centres undefined),-30,-42,101
Cc1ccc(C)c(N2CCN(C(=O)Nc3cn(CC(C)C)c(=O)c4ccccc34)CC2)c1,nt,nt,77*
NNC(=O)CNC(=O)c1ccco1,2,-2,104
C/C(=N\NC=O)c1ccccn1,-30,9,105
SMILES,MenB inh,MbtI inh,Polio RdRp inh
Cc1cc(C)nc(N2CCNCC2)n1,12,58,102
COCCn1c(=S)[nH]c2sc(C)c(C)c2c1=O,-48,100*,80*
CN(C)C(=O)CN1CCNCC1,-16,94,107
NC(=O)CCSc1n[nH]c(=S)s1,-7,56,101
Cc1nn2c(nc(Cl)c3ccccc32)c1Cl,-13,33,100
CCn1nnc(NC(=O)COc2ccccc2)n1,13,-4,104
COc1cccc(N=C2NNC(C)=C(C(=O)N(C)C)S2)c1,-7,59*,83*
CC1CCc2nc(NC(=O)NCCCN3CCOCC3)sc2C1 (centres undefined),-21,-14,99
CCn1c2ccccc2c2nc(C)sc21,-2,nt,107
CC(C)c1cc(=O)[nH]c(SCCOc2ccccc2Cl)n1,-75,73,103
CCOC(=O)c1[nH]c(CSc2cccc[n+]2[O-])c(C(=O)OCC)c1C,-30,37,66*
COC(=O)/C(C(C)=N)=C(\O)CSc1ccc(Cl)cc1,-21,21,101
O=C1Nc2ccccc2S/C1=C\c1ccccc1,-48,-23,101
O=C1C(c2cc(Cl)cc(Cl)c2)=C(O)c2ccccc21,-32,89*,98
Cc1cc(CS)cs1,8,-5,100
CCCCN1C(=S)NS(=O)(=O)c2ccccc21,-5,-3,100
C=CCc1cccc(CNc2ccc(C(=O)OCC)cc2)c1O,-16,-62,100
COCC(=O)Nc1cc(-c2cn3cccnc3n2)ccc1OC,-10,-196,102
Cc1c(N(C)S(C)(=O)=O)c(=O)n(-c2ccccc2)n1C,-14,nt,102
O=c1[nH]c(CSc2nnc(CCCOc3ccc(Cl)cc3Cl)o2)nc2ccccc12,4,-26,102

# From PubChem BioAssay
